Test results: ChEMBL document CHEMBL1961873, “Compounds: GSK PKIS; Assays: Nanosyn kinase panel” (2012)

Experiments:
[1] = molecular target: T1, Serine/threonine-protein kinase TBK1 (Homo sapiens) (UniProt Q9UHD2); settings: at 1 µM;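 further: values are mean inhibition of TBK1, screened as part of the GSK published kinase inhibitor set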
T1 sequence (whole entry): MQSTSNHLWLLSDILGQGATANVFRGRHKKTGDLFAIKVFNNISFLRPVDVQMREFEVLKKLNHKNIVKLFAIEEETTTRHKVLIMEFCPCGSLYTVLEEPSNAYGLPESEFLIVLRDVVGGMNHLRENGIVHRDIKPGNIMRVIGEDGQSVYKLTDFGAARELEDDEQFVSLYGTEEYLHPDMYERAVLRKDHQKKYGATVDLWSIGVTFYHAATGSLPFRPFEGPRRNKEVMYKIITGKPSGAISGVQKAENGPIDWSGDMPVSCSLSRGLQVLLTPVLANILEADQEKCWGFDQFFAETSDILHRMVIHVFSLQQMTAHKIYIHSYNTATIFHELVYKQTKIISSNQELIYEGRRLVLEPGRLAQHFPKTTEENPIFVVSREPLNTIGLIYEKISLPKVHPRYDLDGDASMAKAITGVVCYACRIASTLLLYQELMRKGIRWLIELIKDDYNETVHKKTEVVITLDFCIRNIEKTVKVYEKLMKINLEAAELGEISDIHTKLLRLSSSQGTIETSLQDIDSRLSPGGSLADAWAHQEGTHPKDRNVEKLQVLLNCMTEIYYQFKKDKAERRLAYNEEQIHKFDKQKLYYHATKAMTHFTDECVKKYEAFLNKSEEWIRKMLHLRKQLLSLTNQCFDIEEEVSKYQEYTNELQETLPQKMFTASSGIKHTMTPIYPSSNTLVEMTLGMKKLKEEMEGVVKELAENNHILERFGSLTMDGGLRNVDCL

[2] = molecular target: T2, Testis-specific serine/threonine-protein kinase 1 (Homo sapiens) (UniProt Q9BXA7); settings: at 0.1 µM
T2 sequence (whole entry): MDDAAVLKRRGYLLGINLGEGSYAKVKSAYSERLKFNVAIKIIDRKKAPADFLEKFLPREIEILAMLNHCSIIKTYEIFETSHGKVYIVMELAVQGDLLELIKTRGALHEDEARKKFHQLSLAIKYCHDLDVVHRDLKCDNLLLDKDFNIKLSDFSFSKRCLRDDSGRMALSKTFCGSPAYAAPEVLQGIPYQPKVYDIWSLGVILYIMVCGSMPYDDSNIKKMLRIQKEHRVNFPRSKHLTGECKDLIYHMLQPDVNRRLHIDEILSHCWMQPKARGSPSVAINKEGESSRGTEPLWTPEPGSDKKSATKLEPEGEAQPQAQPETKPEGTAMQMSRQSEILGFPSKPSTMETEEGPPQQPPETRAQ

[3] = molecular target: T2, Testis-specific serine/threonine-protein kinase 1 (Homo sapiens); settings: at 1 µM
[4] = molecular target: T3, Testis-specific serine/threonine-protein kinase 2 (Homo sapiens) (UniProt Q96PF2); settings: at 0.1 µM
T3 sequence (whole entry): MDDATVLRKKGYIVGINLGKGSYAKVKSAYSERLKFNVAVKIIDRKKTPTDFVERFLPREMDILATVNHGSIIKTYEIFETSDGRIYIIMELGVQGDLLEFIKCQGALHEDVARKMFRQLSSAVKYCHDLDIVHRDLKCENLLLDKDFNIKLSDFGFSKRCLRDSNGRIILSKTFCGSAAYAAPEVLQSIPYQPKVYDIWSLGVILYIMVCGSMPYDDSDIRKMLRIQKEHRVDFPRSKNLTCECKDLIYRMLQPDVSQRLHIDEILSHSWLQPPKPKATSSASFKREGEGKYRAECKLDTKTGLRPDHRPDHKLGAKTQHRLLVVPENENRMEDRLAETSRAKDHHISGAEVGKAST

[5] = molecular target: T3, Testis-specific serine/threonine-protein kinase 2 (Homo sapiens); settings: at 1 µM
[6] = molecular target: Casein kinase I isoform alpha (Homo sapiens) (UniProt P48729); settings: at 0.1 µM
Chain of Casein kinase I isoform alpha (Homo sapiens) (P48729 2-337 limits assumed): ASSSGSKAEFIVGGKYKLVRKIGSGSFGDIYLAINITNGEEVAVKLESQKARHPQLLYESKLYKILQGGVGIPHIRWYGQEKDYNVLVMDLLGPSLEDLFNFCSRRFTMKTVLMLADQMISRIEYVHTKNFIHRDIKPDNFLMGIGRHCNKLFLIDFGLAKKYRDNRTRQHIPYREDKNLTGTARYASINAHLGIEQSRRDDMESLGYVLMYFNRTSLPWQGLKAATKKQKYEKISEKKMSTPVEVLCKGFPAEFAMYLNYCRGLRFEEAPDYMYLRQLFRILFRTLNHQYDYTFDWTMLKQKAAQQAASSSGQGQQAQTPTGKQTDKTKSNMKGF

[7] = molecular target: Casein kinase I isoform alpha (Homo sapiens) (UniProt P48729); settings: at 1 µM
[8] = molecular target: Casein kinase I isoform gamma-1 (Homo sapiens) (UniProt Q9HCP0); settings: at 0.1 µM
Chain of Casein kinase I isoform gamma-1 (Homo sapiens) (Q9HCP0 whole entry, looked up, canonical isoform): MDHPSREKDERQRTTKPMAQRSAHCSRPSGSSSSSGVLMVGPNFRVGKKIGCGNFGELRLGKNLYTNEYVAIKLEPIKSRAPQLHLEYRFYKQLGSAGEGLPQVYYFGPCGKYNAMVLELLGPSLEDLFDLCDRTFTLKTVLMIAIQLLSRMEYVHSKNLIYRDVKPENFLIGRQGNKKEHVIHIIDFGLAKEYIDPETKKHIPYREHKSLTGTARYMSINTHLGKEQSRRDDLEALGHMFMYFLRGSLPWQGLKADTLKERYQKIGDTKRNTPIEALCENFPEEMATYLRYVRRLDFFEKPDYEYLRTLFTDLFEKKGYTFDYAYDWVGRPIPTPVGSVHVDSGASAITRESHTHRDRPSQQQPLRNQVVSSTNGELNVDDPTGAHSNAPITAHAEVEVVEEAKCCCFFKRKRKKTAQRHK

[9] = molecular target: Casein kinase I isoform gamma-1 (Homo sapiens) (UniProt Q9HCP0); settings: at 1 µM
[10] = molecular target: Casein kinase I isoform gamma-2 (Homo sapiens) (UniProt P78368); settings: at 0.1 µM
Chain of Casein kinase I isoform gamma-2 (Homo sapiens) (P78368 whole entry, looked up, canonical isoform): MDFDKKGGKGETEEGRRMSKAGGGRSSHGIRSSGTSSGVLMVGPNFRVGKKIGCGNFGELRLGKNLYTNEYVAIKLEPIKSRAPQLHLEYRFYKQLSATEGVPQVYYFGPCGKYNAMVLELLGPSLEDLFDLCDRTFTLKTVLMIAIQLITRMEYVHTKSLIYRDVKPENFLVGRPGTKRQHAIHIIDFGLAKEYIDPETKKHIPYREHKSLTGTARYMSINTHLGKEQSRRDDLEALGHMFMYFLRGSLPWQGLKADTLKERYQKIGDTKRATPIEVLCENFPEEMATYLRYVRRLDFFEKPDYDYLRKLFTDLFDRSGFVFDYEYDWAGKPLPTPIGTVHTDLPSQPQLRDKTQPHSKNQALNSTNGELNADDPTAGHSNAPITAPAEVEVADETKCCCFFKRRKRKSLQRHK

[11] = molecular target: Casein kinase I isoform gamma-2 (Homo sapiens) (UniProt P78368); settings: at 1 µM
[12] = molecular target: Casein kinase I isoform gamma-3 (Homo sapiens) (UniProt Q9Y6M4); settings: at 0.1 µM
Chain of Casein kinase I isoform gamma-3 (Homo sapiens) (Q9Y6M4 whole entry, looked up, canonical isoform): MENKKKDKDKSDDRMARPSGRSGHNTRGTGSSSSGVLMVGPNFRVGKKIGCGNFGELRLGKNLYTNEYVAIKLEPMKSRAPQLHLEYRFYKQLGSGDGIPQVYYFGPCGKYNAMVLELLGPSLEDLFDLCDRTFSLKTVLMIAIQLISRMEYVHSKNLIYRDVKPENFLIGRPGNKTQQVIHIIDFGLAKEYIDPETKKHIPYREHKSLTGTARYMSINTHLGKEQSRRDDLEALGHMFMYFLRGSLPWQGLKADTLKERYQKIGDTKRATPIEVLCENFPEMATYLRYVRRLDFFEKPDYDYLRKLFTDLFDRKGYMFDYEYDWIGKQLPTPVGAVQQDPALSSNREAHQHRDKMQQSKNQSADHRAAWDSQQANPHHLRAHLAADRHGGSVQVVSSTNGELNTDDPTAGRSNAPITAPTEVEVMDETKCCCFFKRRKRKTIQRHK

[13] = molecular target: Casein kinase I isoform gamma-3 (Homo sapiens) (UniProt Q9Y6M4); settings: at 1 µM
[14] = molecular target: Cyclin-dependent kinase 1 (Homo sapiens) (UniProt P06493); settings: at 0.1 µM
Chain of Cyclin-dependent kinase 1 (Homo sapiens) (P06493 whole entry, looked up): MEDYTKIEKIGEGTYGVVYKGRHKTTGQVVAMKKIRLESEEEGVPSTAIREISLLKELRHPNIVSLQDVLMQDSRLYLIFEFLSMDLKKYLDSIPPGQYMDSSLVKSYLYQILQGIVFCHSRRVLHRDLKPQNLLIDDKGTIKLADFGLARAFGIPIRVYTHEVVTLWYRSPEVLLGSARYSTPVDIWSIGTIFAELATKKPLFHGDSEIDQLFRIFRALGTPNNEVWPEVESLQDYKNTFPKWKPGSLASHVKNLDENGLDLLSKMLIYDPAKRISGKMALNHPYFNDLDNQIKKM

[15] = molecular target: Cyclin-dependent kinase 1 (Homo sapiens) (UniProt P06493); settings: at 1 µM
[16] = molecular target: Cyclin-dependent kinase 2 (Homo sapiens) (UniProt P24941); settings: at 0.1 µM
[17] = molecular target: Cyclin-dependent kinase 2 (Homo sapiens) (UniProt P24941); settings: at 1 µM
[18] = molecular target: Cyclin-dependent kinase 2 (Homo sapiens) (UniProt P24941); settings: at 0.1 µM; remark: listed apart in the source
[19] = molecular target: Cyclin-dependent kinase 2 (Homo sapiens) (UniProt P24941); settings: at 1 µM; remark: listed apart in the source
[20] = molecular target: CDK3/Cyclin E (Homo sapiens) (UniProt P24864+Q00526); settings: at 0.1 µM;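 further: reported percentages are mean inhibition values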
Chain of CDK3/Cyclin E (Homo sapiens) (P24864 whole entry, looked up): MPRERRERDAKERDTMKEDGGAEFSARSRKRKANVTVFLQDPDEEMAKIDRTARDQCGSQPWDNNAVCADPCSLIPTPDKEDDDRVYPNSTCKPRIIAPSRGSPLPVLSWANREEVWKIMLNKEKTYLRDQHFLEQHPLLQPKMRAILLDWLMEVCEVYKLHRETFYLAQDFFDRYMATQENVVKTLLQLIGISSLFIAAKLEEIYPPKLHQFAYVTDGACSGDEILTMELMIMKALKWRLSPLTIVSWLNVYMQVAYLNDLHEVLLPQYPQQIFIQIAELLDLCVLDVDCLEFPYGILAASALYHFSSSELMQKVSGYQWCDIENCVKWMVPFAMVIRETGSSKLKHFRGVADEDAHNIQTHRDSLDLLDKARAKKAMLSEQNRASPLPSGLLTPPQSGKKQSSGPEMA
Chain of CDK3/Cyclin E (Homo sapiens) (Q00526 whole entry, looked up): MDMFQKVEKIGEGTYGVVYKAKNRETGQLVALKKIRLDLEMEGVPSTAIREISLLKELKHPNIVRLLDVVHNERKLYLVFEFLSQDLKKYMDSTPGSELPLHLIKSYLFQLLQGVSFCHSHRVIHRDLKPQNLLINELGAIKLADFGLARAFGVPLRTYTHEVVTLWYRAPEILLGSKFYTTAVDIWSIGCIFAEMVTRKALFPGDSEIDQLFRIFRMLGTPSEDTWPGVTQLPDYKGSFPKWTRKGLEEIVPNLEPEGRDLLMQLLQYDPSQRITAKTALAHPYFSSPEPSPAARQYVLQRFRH

Compound | inhibition [1] [%] | inhibition [2] [%] | inhibition [3] [%] | inhibition [4] [%] | inhibition [5] [%] | inhibition [6] [%] | inhibition [7] [%] | inhibition [8] [%] | inhibition [9] [%] | inhibition [10] [%] | inhibition [11] [%] | inhibition [12] [%] | inhibition [13] [%] | inhibition [14] [%] | inhibition [15] [%] | inhibition [16] [%] | inhibition [17] [%] | inhibition [18] [%] | inhibition [19] [%] | inhibition [20] [%]
[O-][S+]1CCN(Cc2ccc(-c3ccc4ncnc(Nc5ccc(OCc6cccc(F)c6)c(Cl)c5)c4c3)o2)CC1 | 5.41 | 5.74 | 5.31 | 3.26 | 3.22 | 5.02 | 4.04 | 4.04 | 5.15 | 3.65 | 5.36 | 4.15 | 2.36 | 2.01 | -1.04 | 3.62 | 4.32 | 5.35 | 6.57 | 0.55
COC(=O)c1sc(-n2cnc3cc(OC)c(OC)cc32)cc1OCc1ccccc1C(F)(F)F | 28.6 | 3.74 | 4.56 | 2.04 | 1.18 | -3.52 | 1.68 | 4.13 | 4.8 | 2.8 | 4.73 | 3.9 | 2.94 | -0.15 | 1.15 | 1.51 | 3.81 | 4.73 | 8.33 | 3.47
CCn1c(-c2nonc2N)nc2c(C#CC(C)(C)O)nc(OC[C@H](N)c3ccccc3)cc21 | 6.85 | 7.96 | 44.1 | 0.93 | 2.24 | 2.03 | 11.4 | 1.99 | 5.61 | 1.71 | 5.45 | 1.72 | 4.23 | 2.55 | 0.95 | 3.52 | 4.36 | 0.77 | 2.97 | -2.75
CCN(CC)S(=O)(=O)c1ccc(OC)c(Nc2ncc(-c3ccccc3)o2)c1 | 4.22 | 0.3 | -0.98 | -0.73 | -0.01 | 1.13 | 1.02 | 0.91 | 0.27 | 0.3 | -0.29 | -0.78 | 1.34 | 0.99 | 5.32 | 2.02 | 5.22 | 3.09 | 3.61 | 1.42
CCn1c(-c2nonc2N)nc2cnc(Oc3cccc(NC(=O)c4ccc(N(C)C)cc4)c3)cc21 | 6.31 | 10.9 | 52.2 | -0.81 | -0.76 | 2.09 | 7.22 | 1.44 | 1.65 | 1.06 | 1.09 | 0.95 | 0.52 | 0.43 | 0.67 | 1.74 | 8.52 | 1.65 | 2.7 | -1.33
CCn1c(-c2nonc2N)nc2ccccc21 | 3.36 | 2.04 | 0.61 | 0.97 | -0.93 | 2.92 | 3.37 | 1.61 | 3.25 | 0.92 | 2.97 | 0.54 | 4.86 | -0.3 | 0.59 | 1.31 | 2.17 | 1.38 | 4.31 | 1.63
CCNC(=O)O[C@H]1CN[C@H](C#Cc2cc3ncnc(Nc4ccc(OCc5cccc(F)c5)c(Cl)c4)c3s2)C1 | 3.67 | 2.93 | -2.91 | 3.47 | -1.23 | 1.8 | 1.43 | 2.15 | 2.01 | 1.8 | 2.86 | 3.84 | 0.57 | 0.57 | 2.13 | 2.63 | -0.72 | 2.61 | 3.62 | 1.08
